This is a sample that favours compounds with a hit; in the whole collection about 21% have one here.
NS1 function inh: influenza NS1 inhibition. Potency, µM (highest dose often 46.1 µM), for inactives: at the top dose activity, positive = more growth. 0.4% of 270,000 active. AID 2326; calls by dose curve; also: potency is read from the fitted curve at half-maximal effect; actives are rising curves; nearly all actives have a fitted effect of over 50% in size
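A cell-based growth assay was used: compounds that relieve NS1-induced slow growth of budding yeast raise OD600. Assay medium was yeast nitrogen base with ammonium sulphate and -URA supplement, pH 6.0, with 2% galactose.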
Pf growth 96h: P. falciparum growth inhibition at 96 hour, primary screen for plastid delayed-death inhibitors | P. falciparum luciferase reporter growth, 96 h | Potency, µM (top dose mostly 28.7 µM), for the others: at the highest dose activity change, negative = inhibition, usual class: inhibitors | 6.9% of 320,000 active | AID 504834; also: potency is read from the fitted curve at half-maximal effect; % is scaled to controls: 0 for no effect and ±100 for the full control effect
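Plates of compound plus infected erythrocytes (2% hematocrit, 0.05% parasitemia final) incubate 96 hours, 37 C, 5% CO2. Detection reagent added; reduced luminescence from the parasites' luciferase reporter flags inhibition.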
Pf growth 48h: inhibits P. falciparum growth in the first generation, 48 h. Potency, µM (doses to about 28.7 µM), for inactives: at the top dose activity change, negative = inhibition, most hits filed as inhibitors. 5.9% of 310,000 active. P. falciparum luciferase growth in erythrocytes, 48 h; also: potency is read from the fitted curve at half-maximal effect; % is scaled to controls: 0 for no effect and ±100 for the full control effect
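First compound was added to culture medium, then infected red cells at 0.1% parasitemia and 2% hematocrit (final). After incubation at 37 C under 5% CO2, luciferase detection reagent was dispensed and light output recorded.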
Cycloheximide cs: counter-screen for Shiga toxin inhibitors: cycloheximide protein synthesis inhibition; cell reporter, cycloheximide protein synthesis inhibition counterscreen; 12% of 300,000 active; max response, %; AID 2314; in the data active = max response mostly above about 13%, no sharp cut-off; inactive = mostly below about 14%; also: read at 38.3 µM for the half of the compounds with a filed dose; 0% is about no effect
Giardia FBPA inh: Giardia lamblia aldolase inhibition. 0.71% of 290,000 active. purified Giardia FBPA. A8B2U2. Potency, µM (top dose mostly 59.6 µM), for the others: at the top dose activity, negative = inhibition, hits mostly inhibitors; also: potency is read from the fitted curve at half-maximal effect; % is scaled to controls: 0 for no effect and ±100 for the full control effect; nearly all actives have a fitted effect of over 55% in size
Target sequence (A8B2U2 whole entry, looked up): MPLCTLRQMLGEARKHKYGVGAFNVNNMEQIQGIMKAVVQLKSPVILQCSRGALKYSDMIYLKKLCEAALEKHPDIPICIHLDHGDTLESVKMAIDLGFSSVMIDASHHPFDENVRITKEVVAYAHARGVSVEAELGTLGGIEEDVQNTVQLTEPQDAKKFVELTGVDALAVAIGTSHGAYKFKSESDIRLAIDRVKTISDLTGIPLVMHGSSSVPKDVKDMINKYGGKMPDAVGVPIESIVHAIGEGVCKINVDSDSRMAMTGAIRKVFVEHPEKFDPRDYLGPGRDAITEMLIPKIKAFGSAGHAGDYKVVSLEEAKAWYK
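40 nM FBPA preincubated 10 min at RT with compound (up to 57.5 uM final), then substrate plus GAPDH/TPI/NAD/arsenate coupling and diaphorase/resazurin added. Fluorescence read after 20 min at RT, 525/598 nm.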
Shiga toxin inh: blocks Shiga toxin action in Vero cells; 9.2% of 290,000 active; inhibition, % at 38.7 µM; Vero cells, Shiga toxin protein synthesis inhibition reporter; AID 2315; in the data active = inhibition mostly above about 28%, no sharp cut-off; inactive = mostly below about 43%; also: 0% is about no effect
Starred values were filed as active, the others as inactive; ? = inconclusive; . = no result shown. Unless noted, calls follow the shape of the dose curve; as a rule, active = well fitted curve in the direction sought with a large enough effect; inconclusive = small, poorly fitted or top-dose-only effect, or another doubt; inactive = no such curve, though single readings can be large; an effect the other way counts as inactive or inconclusive.

SMILES | NS1 function inh | Pf growth 96h | Pf growth 48h | Cycloheximide cs | Giardia FBPA inh | Shiga toxin inh
CC(C)(C)c1cccc(Cn2nnc3ccccc32)c1O | . | ? | 9.3µM* | . | . | .
O=C(CNCc1ccccc1Cl)Nc1ccc(C(=O)N2CCCCC2)cc1 | -1% | 8% | -9% | 3 | ? | -5
COc1ccc(Cn2nnnc2C(c2ccccc2Cl)N2CCN(C3CCCC3)CC2)cc1 (stereo not drawn) | -8% | 75% | 15µM* | -9 | 1% | -18
CC(=C/c1ccccc1)/C=N/NC(=O)c1ccccn1 | -38% | 13% | ? | 33* | -6% | 23*
CCCCOc1ccccc1NC(=O)C=C(C)C | -7% | 77% | 4% | -3 | 6% | -9
CC1CC[C@@]2(C(=O)O)CCC3(C)C(=CCC4[C@]5(C)CC(O)C(O)[C@](C)(CO)C5C(O)C[C@@]43C)C2C1C (stereo partly drawn) | . | . | . | . | 8% | .
CC1CCCC(NC(=O)COC(=O)c2cc(S(=O)(=O)N3CCCCC3)ccc2N2CCOCC2)C1C (stereo not drawn) | 14% | 5.2µM* | . | -3 | -1% | -12
Cc1cc(NC(=O)CSc2nc(C3CC3)nc3sc4c(c23)CCC(C)C4)no1 (stereo not drawn) | 11% | . | . | . | . | .
C[C@@H]1CC[C@H]2[C@@H](C)C(=O)O[C@@H]3OC4(C)CC[C@@H]1C32OO4 (stereo partly drawn) | . | 0.0027µM* | 0.0034µM* | . | 0% | .
COc1cc(C(=O)N2CCc3ccccc32)cc(OC)c1OC | -11% | -6% | 16% | 1 | 2% | 1
O=c1c(Br)c(NCc2ccccc2)cnn1-c1ccc(F)cc1 | -6% | 12% | 21% | 26* | 4% | 40*
CNC(=S)NNC(=O)c1ccccc1Cl | 0% | 4% | ? | 1 | -23% | -13
C=CCNC(=O)CN1CCC(O)(c2ccccc2)CC1 | 1% | ? | 28% | -2 | 6% | 9
CN(C(=O)CSc1ncnc2sccc12)C1CCCCC1 | . | 59% | 89% | . | . | .
Cn1cc(-c2nc3cnc(N4CCOCC4)nc3n(CCC#N)c2=O)c2ccccc21 | . | . | . | . | 3% | .
CCOC(=O)C1(Cc2ccc(OC)cc2)CCN(C(=O)c2ccoc2C)CC1 | -4% | 50% | ? | 11* | 2% | 21
Cc1ccc(N2C(=O)C3C4C=CC(CNC(=S)Nc5cccc(Cl)c5)(O4)C3C2=O)cc1 (stereo not drawn) | 0% | ? | 1% | -5 | 2% | -6
Cc1ccc(C)c(Cn2c(=O)c3c(nc4n3CCN4Cc3ccco3)n(C)c2=O)c1 | -8% | ? | 8.3µM* | -2 | -1% | 74
COc1ccc(-n2c(C)cc(/C=C3\C(=O)NN(c4ccccc4)C3=O)c2C)cc1 | 12% | 35% | -4% | 39* | -2% | 50*
CSc1nsc(SCC(=O)Nc2ccc(C(C)=O)cc2)n1 | -6% | -45% | . | 47* | 1% | 72*
CCCc1nnc(NC(=O)c2cccc(OC)c2)s1 | -122% | 73% | 128% | 62* | -29% | 73*
COc1ccc(NC(=O)C2CCCN(S(=O)(=O)c3ccccc3)C2)c(OC)c1 (stereo not drawn) | -5% | ? | 6% | 6 | -6% | -9
Cc1cc(=O)oc2cc3c(cc12)CCCN3 | -3% | 56% | 59% | 19* | -7% | 27
O=C(Nc1ccc(Nc2ccccc2)cc1)C1CC1 | 13% | 32% | ? | 21* | -20% | 50
COc1ccc(CC(C)NCCC(c2ccccc2)c2ccccc2)cc1 (stereo not drawn) | -25% | 10µM* | ? | -2 | -27% | -10
CCOC(=O)Cc1csc(NC(=O)Cc2ccccc2[N+](=O)[O-])n1 | . | ? | 12% | 18* | -12% | 85
CCn1c(CCNC(=O)c2ccco2)nc2ccccc21 | 0% | 9.3µM* | -8% | -4 | -11% | -8
Cc1ccccc1Nc1nc(CSc2nnc(-c3ccoc3C)n2C)cs1 | 7% | 62% | -68% | 21* | -1% | 58
CC(C)Cn1c(CCCNC(=O)c2ccco2)nc2ccccc21 | -6% | 47% | 12% | -2 | . | 24
O=C(Nc1ccc2c(c1)OCCO2)C1CCN(C(=O)c2ccc([N+](=O)[O-])cc2)CC1 | ? | 13% | -26% | -3 | 1% | 11
